Assay [1] in a line: Quantitative High-Throughput drug screen in 47 multiple myeloma cell lines against the NCATS MIPE library collection: Karpas25_ECACC cell viability assay (AID 1918968; note: nearly all actives have a fitted effect of over 35% in size; note: potency is the fitted concentration of half-maximal effect). Summed up: (§1)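 Myeloma cells (500 per well) were exposed to MIPE 4.0 compounds by pin transfer and incubated 48 hours at 37C, 5% CO2. Viability was read as ATP by CellTiter-Glo luminescence, normalised to DMSO (100%) and media-only (0%) wells.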

The nature of assay [2]: Quantitative High-Throughput drug screen in 47 multiple myeloma cell lines against the NCATS MIPE library collection: KMS12BM_JCRB cell viability assay (AID 1918971). Note: nearly all actives have a fitted effect of over 35% in size. Note: potency is the fitted concentration of half-maximal effect. A digest of the protocol:
(§2)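 Relative luminescence from CellTiter-Glo served as the viability signal, referenced to DMSO-treated (100%) and cell-free medium (0%) controls. Treatment lasted 48 hours at 37C with 500 cells per well.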

The nature of assay [3]: Quantitative High-Throughput drug screen in 47 multiple myeloma cell lines against the NCATS MIPE library collection: KMS12PE_JCRB cell viability assay (AID 1918972). Note: nearly all actives have a fitted effect of over 30% in size. Note: potency is the fitted concentration of half-maximal effect. Summed up:
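Luminescent ATP measurement with CellTiter-Glo gives viability, scaled between DMSO-only wells (100%) and media-only wells (0%). Cells, 500 per well, faced library compounds for 48 hours at 37C.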

A short description of assay [4]: Quantitative High-Throughput drug screen in 47 multiple myeloma cell lines against the NCATS MIPE library collection: KMS21BM_JCRB cell viability assay (AID 1918974). Note: potency is the fitted concentration of half-maximal effect. Particulars: ATP luminescence, 48 h; viability: at 45.8 µM (top of the series). A digest of the protocol: as §1
Assay [5] in a line: Quantitative High-Throughput drug screen in 47 multiple myeloma cell lines against the NCATS MIPE library collection: KMS26_JCRB cell viability assay (AID 1918975). Note: nearly all actives have a fitted effect of over 45% in size. Note: potency is the fitted concentration of half-maximal effect. Summed up: as §2
Assay [6] in a line: Quantitative High-Throughput drug screen in 47 multiple myeloma cell lines against the NCATS MIPE library collection: NCIH929_DSMZ cell viability assay (AID 1918978). Note: nearly all actives have a fitted effect of over 35% in size. Note: potency is the fitted concentration of half-maximal effect. A digest of the protocol: (§3)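 qHTS format: cells plated (500/well), pin-dosed with MIPE 4.0 compounds, kept 48 h at 37 °C. Readout was CellTiter-Glo luminescence, median RLU.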
Assay [7] in a line: Quantitative High-Throughput drug screen in 47 multiple myeloma cell lines against the NCATS MIPE library collection: MOLP8_DSMZ cell viability assay (AID 1918977). Note: nearly all actives have a fitted effect of over 45% in size. Note: potency is the fitted concentration of half-maximal effect. A digest of the protocol:
as §3

Assay [8] is described as follows: Quantitative High-Throughput drug screen in 47 multiple myeloma cell lines against the NCATS MIPE library collection: KMS20_JCRB cell viability assay (AID 1918973). Note: potency is the fitted concentration of half-maximal effect; nearly all actives have a fitted effect of over 45% in size. A digest of the protocol:
as §1

A short description of assay [9]: Quantitative High-Throughput drug screen in 47 multiple myeloma cell lines against the NCATS MIPE library collection: MMM1_PLB cell viability assay (AID 1918976). Note: potency is the fitted concentration of half-maximal effect; nearly all actives have a fitted effect of over 35% in size. Summed up:
as §3

The nature of assay [10]: Quantitative High-Throughput drug screen in 47 multiple myeloma cell lines against the NCATS MIPE library collection: KMS27_JCRB cell viability assay (AID 1918970). Note: nearly all actives have a fitted effect of over 30% in size. Particulars: KMS27 myeloma cells, CellTiter-Glo ATP viability, 48 h; viability (% of DMSO): at 45.8 µM (top of the series). A digest of the protocol:
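Each line is seeded at 500 cells per well and treated with library compounds for 48 hours under 37 °C, 5% CO2. CellTiter-Glo is then added for 5 min at room temperature before median relative luminescence is recorded.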
A general note: Cellular ATP, detected with luciferase, serves as a proxy for viable cell number.

Records with an inconclusive call do not appear. Active and inactive are the calls of the source. Calls come from the whole dose curve; as a rule, active = well fitted curve in the direction sought with a large enough effect; inconclusive = small, poorly fitted or top-dose-only effect, or another doubt; inactive = no such curve, though single readings can be large; an effect the other way counts as inactive or inconclusive.

As to `CNC(=O)[C@H](CC1=CN=C2C=CCC=C12)NC(=O)[C@@H](CC(=O)NO)CC(C)C`, the Potency is 6.62 µM (active) in assay [1], 0.105 µM (active) in [3], 0.105 µM (active) in assay [4] and 23.5 µM (active) in assay [6]. The Potency result in assay [2] and in assay [5] was “inactive” each time.

With `COc1cc2nc(-c3cc(F)ccc3O)nc(N[C@@H]3CNC[C@@H]3C(C)(C)O)c2cc1OC`, the Potency is 4.18 µM (active) in assay [1]; 20.9 µM (active) in assay [2]; 8.33 µM (active) in [3]; 0.935 µM (active) in [4]; 18.7 µM (active) in assay [5]; 5.9 µM (active) in [7]. Besides, in assay [6], the Potency was 7.43 µM (active).

With `CCOC(=O)N1CCN([N+]([O-])=NOc2cc(ON=[N+]([O-])N3CCN(C(=O)OCC)CC3)c([N+](=O)[O-])cc2[N+](=O)[O-])CC1`, the Potency in [1] was 2.64 µM (active); in assay [2], 5.26 µM (active); in [8] it was 2.64 µM (active); in assay [5] it was 2.35 µM (active); in [9], 6.62 µM (active); in assay [7], 2.35 µM (active). In addition, in assay [6], the Potency is 2.64 µM (active). In assay [3], the Potency result was “inactive”.

As for `O=C(O)C1=CO[C@@H](O[C@@H]2O[C@H](CO)[C@H](O)[C@H](O)[C@H]2O)[C@@H]2C(CO)=CC[C@H]12`, the Potency entry in [1], in [10] and in assay [7] was “inactive” throughout. The Potency in assay [3] is 0.0743 µM (active).

Take `CCN1CCC(n2cc(CNc3cc(Cl)c4ncc(C#N)c(Nc5ccc(F)c(Cl)c5)c4c3)nn2)CC1`: the Potency in assay [1] was 18.7 µM (active); in [2], 9.35 µM (active); in assay [3], 8.33 µM (active); in assay [8], 16.6 µM (active); in assay [5] it was 8.33 µM (active); in assay [9], 14.8 µM (active). In addition, in assay [6], the Potency is 20.9 µM (active).

For the compound `CN1CCC(COc2cnc(-c3cccc(Cn4nc(-c5cccc(C#N)c5)ccc4=O)c3)nc2)CC1`, the Potency in [1] is 0.0743 µM (active); in [2] it was 13.2 µM (active); in assay [8] it was 0.526 µM (active); in assay [5] it was 0.235 µM (active); in assay [9] it was 0.059 µM (active); in assay [6] it was 0.0526 µM (active). For the same compound, the Potency entry in assay [7] is “inactive”.

Turning to `COc1c(C)c2c(c(O)c1CC=C(C)CCC(=O)O)C(=O)OC2`, the Potency was 13.2 µM (active) in assay [1], 3.32 µM (active) in [2], 14.8 µM (active) in assay [3] and 1.18 µM (active) in assay [9].

With `OCCn1cc(-c2ccc3c(c2)CCC3=NO)c(-c2ccncc2)n1`, the Potency was 23.5 µM (active) in assay [1], 8.33 µM (active) in [4], 0.0662 µM (active) in [7] and 20.9 µM (active) in [6]. For the same compound, the Potency entry in [2] and in assay [3] was “inactive” in each case.

With `COc1cc2nccc(Oc3ccc(NC(=O)Nc4ccc(F)cc4F)c(F)c3)c2cc1OC`, the Potency result in assay [1], in assay [3] and in assay [6] was “inactive” each time. Further, in [2], the Potency is 11.8 µM (active).

As for `O=C(Nc1ccc(OC(F)(F)F)cc1)c1sccc1NCc1ccnc2ccccc12`, the Potency is 13.2 µM (active) in assay [1]; 14.8 µM (active) in [2]; 18.7 µM (active) in assay [3]; 18.7 µM (active) in [5]; 16.6 µM (active) in assay [9]; 20.9 µM (active) in assay [6].

`CCNC(=O)[C@H]1O[C@@H](n2cnc3c(N)nc(NCCc4ccc(CCC(=O)O)cc4)nc32)[C@H](O)[C@H]1O`: the Potency in assay [1] is 0.105 µM (active); in assay [2] it was 3.32 µM (active); in assay [3] it was 0.132 µM (active); in assay [6], 0.332 µM (active).

Turning to `Cc1cnc(Nc2cccc(CN3CCOCC3)c2)nc1Nc1cccc(S(=O)(=O)NC(C)(C)C)c1`, the Potency was 3.72 µM (active) in assay [1]; 5.26 µM (active) in [2]; 2.96 µM (active) in assay [8]; 0.833 µM (active) in [4]; 18.7 µM (active) in assay [5]; 18.7 µM (active) in assay [9]. For the same compound, the Potency in assay [7] was 2.96 µM (active); in assay [6] it was 1.87 µM (active).

Consider `CN1N=C(N)c2cn([C@@H]3O[C@H](COP(=O)(O)O)[C@@H](O)[C@@H]3O)c3ncnc1c23`, for which the Potency in [1] was 0.372 µM (active); in assay [2], 6.62 µM (active); in [8], 1.32 µM (active); in assay [5], 0.0132 µM (active); in assay [9], 0.469 µM (active); in assay [6], 0.0469 µM (active).

Turning to `Fc1ccc(CNc2ncnc3ccc(F)cc23)cc1`, the Potency is 3.72 µM (active) in assay [1]; 3.72 µM (active) in [2]; 4.69 µM (active) in assay [3]; 4.18 µM (active) in assay [9]; 16.6 µM (active) in assay [6]. Besides, the Potency result in assay [5] was “inactive”.

As to `CN(C)N=Nc1nc[nH]c1C(N)=O`, the Potency entry in [1], in [2] and in assay [6] was “inactive” in each case. For the same compound, the figures for the Potency in assay [3], in assay [5] and in [9] were 0.166 µM (active), 20.9 µM (active) and 4.69 µM (active), respectively.

Turning to `C[C@H]1[C@H](O)O[C@@H]2O[C@@]3(C)CC[C@@H]4[C@H](C)CC[C@@H]1[C@@]24OO3`, the Potency was 1.66 µM (active) in assay [1], 1.66 µM (active) in assay [2], 14.8 µM (active) in assay [8] and 10.5 µM (active) in assay [5].

As for `CC1C(=O)OC2C(O)C34C5CC(C(C)(C)C)C36C(OC(=O)C6O)OC4(C(=O)O5)C12O` (centres undefined), the Potency entry in [1], in assay [2], in assay [3], in assay [5] and in assay [6] was “inactive” each time. The Potency in assay [9] is 0.0187 µM (active).

Turning to `CNc1nc(Nc2ccc(C(=O)N3CCOCC3)cc2OC)ncc1Cl`, the Potency result in [1] and in assay [3] was “inactive” in each case. Further, the results for the Potency in assay [2] and in assay [9] were 14.8 µM (active) and 13.2 µM (active), respectively.

For the compound `CCOC(=O)[C@H](CCc1ccccc1)N[C@@H](C)C(=O)N1CCCC1C(=O)O` (some centres undefined), the Potency result in assay [1], in assay [2], in assay [3], in [5], in [7] and in assay [6] was “inactive” each time.

The values are drawn from PubChem BioAssay (NCATS).
